# Reference: the supplement of paper PMC12350171
# Where a name gives a salt, the structure may show the parent alone. Values without a mark were called inactive.
# Assays:
# Conditions in all cases: 20 µM
# [1] = tested on: Salmonella enterica typhimurium; assay: growth AUC normalised to DMSO control (fraction of control); higher = less growth inhibition, active = hit call of the paper
# In short: (§1)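 After two anaerobic passages, pathogens were added at a starting OD578 of 0.01 to pre-reduced mGAM plates holding compound at 20 μM with 1% DMSO; hemin and NAD were supplemented for Haemophilus parainfluenzae. Sealed with breathable membranes, plates were read at OD578 hourly for 24 h, in three biological replicates. The trapezoidal rule, applied up to the exponential-to-stationary transition, gave the growth-curve AUC, which was normalised to DMSO controls on the same plate.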
# [2] = tested on: Shigella flexneri; assay: as above
# In short: as §1
# [3] = tested on: Vibrio cholerae; assay: as above
# In short: as §1
# [4] = tested on: Yersinia pseudotuberculosis; assay: as above
# In short: as §1
# [5] = tested on: P. vulgatus RND KO; assay: growth AUC normalised to DMSO control (median) (fraction of control); higher = less growth inhibition, active = hit call of the paper
# In short: (§2)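 Each strain went through two overnight passages under anaerobic conditions before growth in mGAM in 96-well plates, starting at OD578 0.01, with each compound from the approved-drug library at 20 μM and 1% DMSO. Inside an anaerobic incubator, OD578 was recorded every hour for 24 h. Growth curves were cut off at entry into stationary phase, and the area under the curve was calculated by the trapezoidal rule and normalised to vehicle wells on the same plate. Reported values are medians of three biological replicates.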
# [6] = tested on: P. vulgatus WT; assay: as above
# In short: as §2
# [7] = tested on: S. enterica typhimurium WT; assay: as above
# In short: as §2
# [8] = tested on: S. enterica typhimurium tolC KO; assay: as above
# In short: as §2
# 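For growth AUC normalised to DMSO control (median) in this document: active when median AUC fell below 0.1.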
Structure (SMILES),growth AUC normalised to DMSO control [1],growth AUC normalised to DMSO control [2],growth AUC normalised to DMSO control [3],growth AUC normalised to DMSO control [4],growth AUC normalised to DMSO control [5],growth AUC normalised to DMSO control [6],growth AUC normalised to DMSO control [7],growth AUC normalised to DMSO control [8]
CCCNC(C)(C)COC(=O)c1ccccc1 [Meprylcaine hydrochloride],0.996,1.02,1.01,1.01,0.984,1.01,1,0.995
Cn1c(=O)c2c(ncn2CCO)n(C)c1=O [Etofylline],0.998,0.993,1.01,1.01,0.998,1.02,0.999,0.993
CN1CCCCC1CCN1c2ccccc2Sc2ccc([S+](C)[O-])cc21 (stereo not given) [Mesoridazine besylate],0.993,0.978,0.949,1.01,0.941,0.885,0.997,0.944
Nc1ccc(C(=O)NCC(=O)O)cc1 [Aminohippuric acid],1.03,0.989,0.998,0.997,0.992,1.01,1.01,0.999
CCN(CC)CCNC(C(=O)OCCC(C)C)c1ccccc1 (stereo not given) [Camylofine chlorhydrate],0.992,0.991,0.953,0.997,1.01,1.02,1,0.973
COc1cccc2c1C(=O)c1c(O)c3c(c(O)c1C2=O)C[C@@](O)(C(C)=O)C[C@@H]3O[C@H]1C[C@H](N)[C@H](O)[C@H](C)O1 [Daunorubicin hydrochloride],0.998,0.959,1.04,0.978,0.865,0.95,0.999,0.00353 (active)
Cn1ccnc1S [Methimazole],1.01,1.02,1.02,1.01,0.996,1.01,1,0.988
CN[C@@H]1[C@H](O[C@H]2[C@H](O[C@H]3[C@H](O)[C@@H](O)[C@H](NC(=N)N)[C@@H](O)[C@@H]3NC(=N)N)O[C@@H](C)[C@]2(O)CO)O[C@@H](CO)[C@H](O)[C@H]1O [Dihydrostreptomycin sulfate],0.994,1.01,1.02,0.973,0.999,1.02,0.992,0.989
CC(C)(Oc1ccc(Cl)cc1)C(=O)O [Clofibric acid],0.995,1,0.986,0.996,0.998,1.01,0.996,1
NCC[C@H](O)C(=O)N[C@@H]1C[C@H](N)[C@@H](O[C@H]2O[C@H](CN)[C@@H](O)[C@H](O)[C@H]2O)[C@H](O)[C@H]1O[C@H]1O[C@H](CO)[C@@H](O)[C@H](N)[C@H]1O [Amikacin hydrate],0.922 (active),0.985,1.01,0.122 (active),1.02,1.04,1,0.995
CC[C@H]1OC(=O)[C@H](C)[C@@H](O[C@H]2C[C@@](C)(OC)[C@@H](O)[C@H](C)O2)[C@H](C)[C@@H](O[C@@H]2O[C@H](C)C[C@H](N(C)C)[C@H]2O)[C@](C)(O)C[C@@H](C)/C(=N\OCOCCOC)[C@H](C)[C@@H](O)[C@]1(C)O [Roxithromycin],0.84 (active),0.82 (active),0.0242 (active),0.954,0.0176 (active),0.0119 (active),0.899,0.0779 (active)
O=C(CCNNC(=O)c1ccncc1)NCc1ccccc1 [Nialamide],0.997,1.02,1.05,1.01,0.995,1.04,0.999,1.01
CN(C)CCCSC(=N)N [Dimaprit dihydrochloride],0.991,1,0.986,1,0.99,0.999,1,1.01
CC(C)(C)C(=O)OCOC(=O)[C@@H]1N2C(=O)[C@@H](/N=C/N3CCCCCC3)[C@H]2SC1(C)C [Pivmecillinam hydrochloride],0.0179 (active),0.0752 (active),0.956,0.0551 (active),1.01,1.03,0.158,0.145
CC(C(=O)O)c1ccc(-c2ccccc2)c(F)c1 (stereo not given) [Flurbiprofen],0.986,0.98,0.96,0.985,0.994,0.991,0.995,0.977
CCN(CC)CCOC(=O)C1(C2CCCCC2)CCCCC1 [Dicyclomine hydrochloride],0.935,0.978,0.889,0.98,1,1.02,0.999,0.933
CCCc1nc2c(C)cc(-c3nc4ccccc4n3C)cc2n1Cc1ccc(-c2ccccc2C(=O)O)cc1 [Telmisartan],1,1.02,1.02,1.01,0.852,0.897,0.996,0.995
CNCCC=C1c2ccccc2CCc2ccccc21 [Nortriptyline hydrochloride],0.998,0.991,0.937,0.992,0.99,1.01,1,0.971
CCOC(=O)[C@H](CCc1ccccc1)N[C@@H](C)C(=O)N1Cc2ccccc2C[C@H]1C(=O)O [Quinapril hydrochloride],0.986,0.967,0.988,1.01,0.995,0.982,0.982,0.996
Nc1nc2c(ncn2COC(CO)CO)c(=O)[nH]1 [Ganciclovir],0.988,0.996,1,0.99,0.978,0.971,0.992,0.993
CC1(C)[C@@H](OC(=O)CCC(=O)O)CC[C@]2(C)[C@H]3C(=O)C=C4[C@@H]5C[C@@](C)(C(=O)O)CC[C@]5(C)CC[C@@]4(C)[C@]3(C)CC[C@@H]12 [Carbenoxolone disodium salt],0.992,0.939,0.971,0.978,0.967,0.976,0.997,0.987
CNC(=C[N+](=O)[O-])NCCSCc1ccc(CN(C)C)o1 [Ranitidine hydrochloride],1,1,1.01,1.01,1.01,0.985,1.02,1.01
C[C@H]1O[C@@H](O[C@H]2[C@@H](O)C[C@H](O[C@H]3[C@@H](O)C[C@H](O[C@H]4CC[C@@]5(C)[C@H](CC[C@@H]6[C@@H]5C[C@@H](O)[C@]5(C)[C@@H](C7=CC(=O)OC7)CC[C@]65O)C4)O[C@@H]3C)O[C@@H]2C)C[C@H](O)[C@@H]1O [Digoxin],0.978,0.945,0.973,0.993,0.985,1.01,0.987,0.995
COc1cc(-c2ccc(=O)[nH]n2)ccc1OC(F)F [Zardaverine],0.99,0.999,0.955,0.998,1,1.02,0.995,0.997
C[C@H](N)[C@H](O)c1cccc(O)c1 [Metaraminol bitartrate],0.992,0.972,0.984,1.01,0.993,0.989,0.994,1
OC(CCCN1CCCCC1)(c1ccccc1)c1ccccc1 [Diphenidol hydrochloride],0.999,1,1,1.01,1.04,1.04,1,0.987
CC1=Nc2ccc(Cl)cc2S(=O)(=O)N1 [Diazoxide],1.01,1.03,1.02,0.999,1.04,1.01,1.01,0.989
CC[C@H](C)[C@H](N)C1=N[C@H](C(=O)N[C@@H](CC(C)C)C(=O)N[C@H](CCC(=O)O)C(=O)N[C@H](C(=O)N[C@H]2CCCCNC(=O)[C@H](CC(N)=O)NC(=O)[C@@H](CC(=O)O)NC(=O)[C@H](Cc3cnc[nH]3)NC(=O)[C@@H](Cc3ccccc3)NC(=O)[C@H]([C@@H](C)CC)NC(=O)[C@@H](CCCN)NC2=O)[C@@H](C)CC)CS1 [Bacitracin],0.996,0.98,1.15,0.976,0.137,0.104,1.01,1.01
CNCCC(Oc1ccccc1OC)c1ccccc1 (stereo not given) [Nisoxetine hydrochloride],0.949,1.02,1,0.993,1.01,1,0.957,0.91
CCn1cc(C(=O)O)c(=O)c2cnc(N3CCCC3)nc21 [Piromidic acid],0.996,1.04,0.0557 (active),0.983,1.06,1.03,1.02,0.0548 (active)
